The full ranking holds about 68,000 sequences; the median of “fluorescence intensity (a.u.)” is about 9,100, and the highest 2% start at about 16,000. For the sample, the highest values were picked, then their nearest neighbours and some sequences at random.

We go through 47 sequences from PMC7819943, “Rice protein-binding microarrays: a tool to detect cis-acting elements near promoter regions in rice”.

Chain of OsWRKY34 (Q0JBA9 entry or part of it): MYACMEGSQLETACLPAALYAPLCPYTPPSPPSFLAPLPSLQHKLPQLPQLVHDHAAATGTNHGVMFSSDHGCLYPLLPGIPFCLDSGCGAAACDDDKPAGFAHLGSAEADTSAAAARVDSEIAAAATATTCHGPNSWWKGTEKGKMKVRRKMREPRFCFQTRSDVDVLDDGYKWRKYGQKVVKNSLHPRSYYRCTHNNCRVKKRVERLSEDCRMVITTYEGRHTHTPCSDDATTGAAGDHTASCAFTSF

This assay deals with OsWRKY34 (Oryza sativa, UniProt Q0JBA9 1-250). Description: protein-binding microarray (RPBM); PBS, 2% BSA, 51.3 ng/ul salmon testes DNA, 50 uM zinc acetate, 200 nM TF, 25 C, 1 h; high values mean tight binding. Conditions: protein: recombinant; tags: N-terminal polyhistidine and DsRed monomer fusion (pET32a); label: CyDye5-dUTP incorporated in the synthesized complementary strand; 3' TTTTT single-stranded linker to array surface; dsDNA, one strand shown. The gist of the method:
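For the binding signal, per-feature fluorescence intensity was read in arbitrary units on an Axon 4000B scanner. Before scanning, a 2% BSA-blocked custom Agilent array made double-stranded with Cy5-dUTP was washed after 1 h at 25 °C with 200 nM protein and 50 µM zinc acetate. The proteins were Ni–NTA-purified transcription factors with N-terminal polyhistidine and DsRed fusions, expressed in E. coli BL21-CodonPlus.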
Consider “CCTCACCCTATGCTCCTGTGTTTTGTAGTCTTTCGTAACACGGAGTCACCTAGTGCAG”, for which the binding signal was 8220 fluorescence intensity (a.u.).

In the case of “TCGTCTCCGGCCTTTTCTTGCTCTCCTCGTCTTCTTCCTCCGGAGTCACCTAGTGCAG”, the binding signal is 13200 fluorescence intensity (a.u.).

On to “TCTTCGTATAAAAAGTATGACGCCGTTGACTTTTCATATACGGAGTCACCTAGTGCAG”, for which the binding signal was 14500 fluorescence intensity (a.u.).

With “CATGGAGGGAGGGAGGGAGGCGGAAGCGGAGGCGTGGGAGCGGAGTCACCTAGTGCAG”, the binding signal was 9980 fluorescence intensity (a.u.).

In the case of “ATTCTCAAGTTTGAATTGGGTGTATTGGGTTGGGCTAAATCGGAGTCACCTAGTGCAG”, the binding signal is 16700 fluorescence intensity (a.u.).

As to “GGTTTTGCGGTTGAGCGAAACGACCCAATGGGAATCAAGACGGAGTCACCTAGTGCAG”, the binding signal was 60000 fluorescence intensity (a.u.).

On to “TTTCATGCGTTCCAAGTTGTCATTACTCCTTTGTACTCTCCGGAGTCACCTAGTGCAG”, for which the binding signal was 10700 fluorescence intensity (a.u.).

In the case of “GTTGACTTTTTGACAAACGTTTGACTTTTCGTCTTATTCACGGAGTCACCTAGTGCAG”, the binding signal is 17400 fluorescence intensity (a.u.).

For the sequence “ATATTTAAAAAAGTCAACGGCGTCAAACATTTTGAGATAGCGGAGTCACCTAGTGCAG”, the binding signal was 9320 fluorescence intensity (a.u.).

As to “CTGGCGAGCAGAGCAGGGGAGGGGAGGGGAGGGGATCCTGCGGAGTCACCTAGTGCAG”, the binding signal is 15800 fluorescence intensity (a.u.).

On to “AGGTCAACAACCAGTGTCAAGATCTGACCATGCAATTAGCCGGAGTCACCTAGTGCAG”, for which the binding signal was 17600 fluorescence intensity (a.u.).

Regarding “CCCCGTCGTTGTCGCCACCTACTTCTACCTGCGCGGATTCCGGAGTCACCTAGTGCAG”, the binding signal was 10800 fluorescence intensity (a.u.).

“ATTTGTTCCCATCCATCTCGGCCCTGTCGCCATTGTGCCACGGAGTCACCTAGTGCAG”: the binding signal was 9450 fluorescence intensity (a.u.).

For “CCGCACCTCTCTCTACACGCACGCGTCTCTCCCATCTCCCCGGAGTCACCTAGTGCAG”, the binding signal was 9030 fluorescence intensity (a.u.).

With “CTCTCCTCTCTTCTCGAGCGCGGCGGCGGTGGTGGGGAGGCGGAGTCACCTAGTGCAG”, the binding signal is 14300 fluorescence intensity (a.u.).

In the case of “CTTTTTTTTGATTTTTTTTATTTGTGGTTTGGATGTTTTTCGGAGTCACCTAGTGCAG”, the binding signal is 9280 fluorescence intensity (a.u.).

As for “CCCGACCCAAACCTCACCGCCGCCGTCGCCGTTGCCGCCGCGGAGTCACCTAGTGCAG”, the binding signal is 8310 fluorescence intensity (a.u.).

Consider “GGTTTTTTCGGTTTTCGGTTGTCAGTTCGGTTTCTGTTTTCGGAGTCACCTAGTGCAG”, for which the binding signal is 15400 fluorescence intensity (a.u.).

In the case of “CCTTCCGTTTGACACTGTTGACTTTTTTAAATATGTTTGACGGAGTCACCTAGTGCAG”, the binding signal was 16100 fluorescence intensity (a.u.).

As to “CTCTCGGTCGTCGGCCTCGTCCTCCGGGCCGGCATTCATCCGGAGTCACCTAGTGCAG”, the binding signal is 8560 fluorescence intensity (a.u.).

“CTCTCTCACTCTTCTCCCTCTTCTCACCACCAGACGCCATCGGAGTCACCTAGTGCAG”: the binding signal is 8850 fluorescence intensity (a.u.).

As for “AGGGACAGGGTTGGTGAAGTGGCTTCCATGCGGCGGCCACCGGAGTCACCTAGTGCAG”, the binding signal was 8150 fluorescence intensity (a.u.).

As to “GACCTATTTTCGCGATTTTCCCCGGTTGACCACTACTTTTCGGAGTCACCTAGTGCAG”, the binding signal is 13100 fluorescence intensity (a.u.).

Turning to “TTTATACATATGTGTTTATCATACCTCACGTGTCGTATATCGGAGTCACCTAGTGCAG”, the binding signal is 8040 fluorescence intensity (a.u.).

For “CTGCTCTAACTGAAGTGCCAGGTGACTTGCTTGGTTGGTTCGGAGTCACCTAGTGCAG”, the binding signal is 18300 fluorescence intensity (a.u.).

Consider “TGGCCGCGGCTGCTGCTGAGTGTGGTGGTGGTGGGAGGCACGGAGTCACCTAGTGCAG”, for which the binding signal was 8880 fluorescence intensity (a.u.).

Turning to “CCACACCACCGTCCCCTCGCTGCCTGCCTCCACCTCACCTCGGAGTCACCTAGTGCAG”, the binding signal is 8950 fluorescence intensity (a.u.).

As for “CTCCCTTGCCGTCCCAGTTTCCCTGTATTCTGCATGCCGTCGGAGTCACCTAGTGCAG”, the binding signal was 9850 fluorescence intensity (a.u.).

In the case of “GCCTTTTTAAATTTTTTTATCACATCAAAACTTTTTTATACGGAGTCACCTAGTGCAG”, the binding signal was 8370 fluorescence intensity (a.u.).

As for “GTGCTCGATGCTCGATGCCCTCCTTTTCCGCCATCTTTTTCGGAGTCACCTAGTGCAG”, the binding signal is 10200 fluorescence intensity (a.u.).

For the sequence “GTGGGGTCGGGTACTCGCGTGGGCCCACCTGGCCGGTCAACGGAGTCACCTAGTGCAG”, the binding signal is 10200 fluorescence intensity (a.u.).

As to “CCGCCGGCCGCCGTCCTCGCCATCTCCGCCGGCCGCCGTCCGGAGTCACCTAGTGCAG”, the binding signal was 8440 fluorescence intensity (a.u.).

As to “GGTTCCAATTCGTCGCCTGATACTCCGATTCGAGTTCTTGCGGAGTCACCTAGTGCAG”, the binding signal is 12700 fluorescence intensity (a.u.).

“CATTTATCTATTTATCTATCTATATATATTATATTATATTCGGAGTCACCTAGTGCAG”: the binding signal was 8560 fluorescence intensity (a.u.).

Turning to “GCAACACCTCCCCTGTTCTTGCTCTGTTTCCTCACTCTGTCGGAGTCACCTAGTGCAG”, the binding signal is 10200 fluorescence intensity (a.u.).

For the sequence “ATCTTCTATTCACGGCTTGCCATCTGTGCACTGTAATTTTCGGAGTCACCTAGTGCAG”, the binding signal is 9850 fluorescence intensity (a.u.).

With “GGCAATGCTTCACCGTCGCTTGCACCCCTTTCTCATGTGTCGGAGTCACCTAGTGCAG”, the binding signal was 9790 fluorescence intensity (a.u.).

Consider “TATGAAGTTGATTTTGTGGATTTTTTCATCGTGATTTATTCGGAGTCACCTAGTGCAG”, for which the binding signal is 8890 fluorescence intensity (a.u.).

As for “TCCCAAACCCCGCGCCGCCTCTTACCGCTTCGCGTCAGCTCGGAGTCACCTAGTGCAG”, the binding signal was 8490 fluorescence intensity (a.u.).

“CCTCACATCTTCTTCTTCATCTCCCTGTCTCTGTCTCTGTCGGAGTCACCTAGTGCAG”: the binding signal was 13500 fluorescence intensity (a.u.).

Consider “TCTCTCTCTCTCCTTCGGCTCATTCGTCACTGTTCCACCGCGGAGTCACCTAGTGCAG”, for which the binding signal is 11300 fluorescence intensity (a.u.).

For the sequence “AGTAGGTTGTTGGTTTTGTACCTTTGGGCTCTTTGCCTTTCGGAGTCACCTAGTGCAG”, the binding signal was 10900 fluorescence intensity (a.u.).

“TTTCACCTAGTCCTAGCCTAATTCGTCTATCTTTATCAATCGGAGTCACCTAGTGCAG”: the binding signal was 9710 fluorescence intensity (a.u.).

With “TAGATCAATACTGCCTAACGAACTTTTTTTTTTTTTTACGCGGAGTCACCTAGTGCAG”, the binding signal was 16400 fluorescence intensity (a.u.).

For the sequence “GGAGAGTAGCAGTGTGGTTGATGATGGTGTTCTTGCTACTCGGAGTCACCTAGTGCAG”, the binding signal was 9890 fluorescence intensity (a.u.).

For “TTTTTTCGGTGTTTTTCTTTTTGTTTCTTTTCGCTTCGCTCGGAGTCACCTAGTGCAG”, the binding signal was 12700 fluorescence intensity (a.u.).

With “GGCGGGCGCGGTGGAGGCGGGGAGGAAGGGGAGCGGAGGTCGGAGTCACCTAGTGCAG”, the binding signal is 9390 fluorescence intensity (a.u.).
